# Data as given in ChEMBL document CHEMBL3988442, “University of Dundee, Small-Polar-MMV Screening Library” (2021).
# The campaign covered roughly 38,000 compounds. About 1,200 (3.2%) showed an effect of 50% or more. The median lay at about -58%. Shown is part of a subset that was picked to be rich in strong results.
# Test system: Plasmodium falciparum
# Assay: Calibr Malaria Delayed Death Assay SOP
# Assay type: functional, organism-based
# Parameters: scale not given: in the data most compounds retested in dose-response had high values
# Details: concentration 4.99e-06 (unit not given; other assays of the set use mol/L)
row,Structure (SMILES),Percent Effect [%]
1,O=C(Nc1ccc(=O)n(Cc2ccccc2Cl)c1)C1CC1,-14.36
2,CNc1cc(C)nc(-c2cc(NC)nc3[nH]ccc23)n1,49.01
3,Cc1ncc(CNCCO)c2cc(C(=O)c3ccc(Br)cc3)oc12.Cl,88.87
4,O=C(NCC(O)c1ccc(Cl)c(F)c1)NC1CC=CC1 (stereo unspecified),-17.82
5,Cc1nc(C2CCCN2CCCn2c(=O)oc3ccccc32)no1 (stereo unspecified),-48.08
6,CC(C)Oc1cccc(CC(=O)NC2CCN(CC(N)=O)CC2)c1,-80.49
7,COc1ccc(CN2C[C@H]3CCC[C@@H](CN(C)C4CC4)[C@H]3C2)cn1.O=C(O)C(F)(F)F.O=C(O)C(F)(F)F,77
8,CC(C)c1nc(N2CC(N3CCCCC3C)C2)c2cnn(C)c2n1 (stereo unspecified),-59.85
9,Cc1ccc(Cl)c(C)c1NC(=O)N1CCCN(Cc2ccccn2)CC1,-12.1
10,COC[C@@H]1CCC[C@@]12CN(C(=O)C1CCOCC1)CCO2,-66.15
11,COc1ncccc1CN1CC[C@H]2[C@H]1CCN2CCN(C)C.O=C(O)C(F)(F)F.O=C(O)C(F)(F)F.O=C(O)C(F)(F)F.O=C(O)C(F)(F)F,52.47
12,COCC(O)CN1CCC(=O)N(Cc2ccccc2)Cc2ccccc21 (stereo unspecified),-18.3
13,COc1cccc(C(=O)N2CCCC2c2ncc3c(n2)CCN(C)C3)c1 (stereo unspecified),-46.26
14,Cc1nn(C)cc1-c1cc(C(F)(F)F)nc(NC2CCCCC2)n1,-100.7
15,COc1ccc(C(C(=O)O)N(C)CCN2CCCC2)c(C)c1 (stereo unspecified),-56.58
16,O=C(NC1CCCN(CCCc2ccccc2)C1)c1ccncc1 (stereo unspecified),-32.27
17,O=C(c1cccnc1)N1CC(S(=O)(=O)c2ccc(Cl)cc2)C1,-41.36
18,CCn1cc(CN2CCCN(C3Cc4ccccc4C3)CC2)c(C)n1,-9.026
19,CNc1oc(-c2cc(S(=O)(=O)N3CCCC3)c(C)o2)nc1C#N,-60.45
20,O=C(COc1ccccc1NCc1ccc(F)cc1)N1CCOCC1,-94.22
21,CC(C)CCN1CCN(CC(=O)Nc2ccc3nsnc3c2)CC1,-73.84
22,CCC(CO)N(Cc1ccsc1)Cc1cccc(O)c1 (stereo unspecified),67.4
23,CS(=O)(=O)N1C[C@H]2CN(CC3CC3)C(=O)[C@H]2C1,-17.38
24,CCc1nc(C)sc1CN1CC[C@@](O)(C2CC2)[C@H](C)C1,-41.51
25,Cc1ccc(C(=O)Nc2nnc(CC(C)C)s2)c(-n2cnnn2)c1C,-82.26
26,CCn1nc(C)c(CN(CCOC)Cc2ccccn2)c1C,-17.72

row,Structure (SMILES),Percent Effect [%]
1,Cn1nc(CNC(=O)C2CCN(S(C)(=O)=O)CC2)cc1C1CC1,-29.39
2,CCc1nc(CC(=O)N2CCCC2c2c(C)nn(C)c2OC)cs1 (stereo unspecified),-39.25
3,Cc1nnc(NC(=O)CN2CCCC(Cn3cncn3)C2)s1 (stereo unspecified),-101.2
4,Cc1noc(C)c1CN1CCO[C@H]2CN(Cc3cccc(F)c3)C[C@H]21.O=C(O)C(F)(F)F.O=C(O)C(F)(F)F,-38.58
5,COc1cc(C#N)ccc1OC12CCCN(CC1)C2 (stereo unspecified),-68.61
6,O=C(NCCc1ccncc1)c1ccc(S(=O)(=O)NC2CCC2)cc1,-25
7,CCN1C(=O)CCCC12CCCN(C(=O)c1ccncc1F)C2.O=C(O)C(F)(F)F (stereo unspecified),-52.32
8,CC(C)C1CCCN1C(=O)c1ccc(-n2ncc(C#N)c2N)cc1 (stereo unspecified),71.17
9,COc1cccc(CNCCc2cccc(C(N)=O)c2)c1,-12.09
10,CC(C)c1ccc(NC(=O)c2ncc(C(N)=O)cc2Cl)cc1,-172.5
11,Cc1cc(C)cc(N2CCN(C(=O)C3CN(C)C(=O)N3)CC2=O)c1 (stereo unspecified),-59
12,Cc1noc(C)c1C(=O)NCc1cc[nH]n1,-1.688
13,COCCC(=O)N1CCC2(CCCN2Cc2ccccc2)C1 (stereo unspecified),-58.21
14,Cc1nc(N2CCCC2)nc2c1CCN(Cc1nccn1C)CC2.O=C(O)C(F)(F)F,-65.41
15,CC(O)CN1CCN(Cc2cccc(C(=O)N(C)C)c2)CC1 (stereo unspecified),-48.6
16,Cc1nnc(N2CC[C@H](OCC3CC3)[C@@H](Cc3ccccc3)C2)s1.O=C(O)C(F)(F)F,-5.425
17,CCS(=O)(=O)c1cccc(C(=O)Nc2cccc3c2C(=O)N(C)C3=O)c1,-74.2
18,CCC(=O)N1CCC2(CCN(Cc3cccc(F)c3)CC2)CC1.O=C(O)C(F)(F)F,-165.1
19,Cc1ncsc1CNC(=O)NCC1(c2ccc3c(c2)OCO3)CC1,-37.92
20,O=C(c1c(O)cnc2ccccc12)N1CCCSCC1,-75.93
21,CC(C)c1ccc(CN2CCC3(CCCN(c4nncs4)C3)C2)cc1.O=C(O)C(F)(F)F (stereo unspecified),73.03
22,CCn1cc(-c2nn3c(C(C)C)nnc3s2)c(C)n1,-104
23,CN(C)C(=O)c1nn(C)c2c1CN(Cc1cccs1)C2.O=C(O)C(F)(F)F.O=C(O)C(F)(F)F,-31.31
24,NC(=O)C1CN(Cc2c(O)ccc3oc4c(c23)CCCC4)CCO1 (stereo unspecified),-24.38
25,CCn1ncc2c1C(COC)N(C(=O)c1ccsc1)CC2.O=C(O)C(F)(F)F (stereo unspecified),-121.1
26,O=C(Cc1cccs1)N1CCn2cc(Cn3cccn3)nc2C1.O=C(O)C(F)(F)F,-86.13

row,Structure (SMILES),Percent Effect [%]
1,O=C(O)C(F)(F)F.O=C(O)C(F)(F)F.O=C(O)C(F)(F)F.c1cnn(C[C@@H]2C[C@@H]3CN(CC4CC4)CC[C@@H]3N2c2nccs2)c1,89.5
2,COCCN(Cc1sccc1C)C(=O)C1CCN(C(C)C)CC1,57.24
3,COCCN1C[C@@H]2CN(C(=O)[C@H]3CCCO3)C[C@@H]2C1=O,-140.9
4,Cc1ccc(CNC[C@H]2Cn3cc(-c4ccccc4)nc3CO2)cc1,-116.4
5,COc1cccc(-c2n[nH]cc2CNC2CCCN(C)C2)c1 (stereo unspecified),-88.31
6,c1ccc(OCCNCc2cccs2)nc1,-81.56
7,CC(C)[C@H]1CN(c2ccncc2)C[C@@H]1NS(=O)(=O)N(C)C,-51.73
8,O=C(CCc1cscn1)N1CCCC(c2ccn[nH]2)C1 (stereo unspecified),-83.54
9,Clc1snnc1CN(Cc1cccs1)C1CC1,-103.1
10,CC(=O)N(c1ccc(C)cc1)c1nc(CN2CCCC(C)C2)cs1 (stereo unspecified),82.35
11,Cl.Nc1cccnc1N1CCCCCC1,-85.39
12,CN(CCO)Cc1cc(Cl)ccc1OCC(O)CN1CCCCCC1 (stereo unspecified),81.18
13,CCN(CC1CN(Cc2ncc[nH]2)CCO1)c1cccnn1 (stereo unspecified),-7.517
14,c1ccc(CC2(CNCc3ncc[nH]3)CCC2)cc1,42.05
15,O=C(O)c1nc(SCc2ccc(F)cc2)ncc1Br,-159.2
16,Cc1c(CN2C[C@H](O)[C@@H](N3CCOCC3)C2)[nH]c2ccc(F)cc12,-95.14
17,COc1ccccc1C(C)(C)NCc1ccc(C)o1,77.27
18,CS(=O)(=O)NC1CCN(CCc2ccccc2)CC1,-29.4
19,CN1CCN(c2ccccc2CNC(=O)CSC(F)(F)F)CC1,67.15
20,CCN1CCOC(CNCc2ccc(OC)c(F)c2)C1 (stereo unspecified),-53.15
21,OC1CCN(Cc2ccc(CNc3ccc(Cl)cn3)cc2)CC1,-61.51
22,CC(C)[C@H]1CN(C2Cc3ccccc3C2)C[C@@H]1NS(=O)(=O)N(C)C,61.34
23,Cc1oc(-c2nc(C#N)c(N(C)C)o2)cc1S(=O)(=O)N1CCCCCC1,-117.8
24,CCN(CC)CCn1cnc(-c2ccccc2)c1-c1cnn(CC)c1,18.58
25,COc1ccc(N2CCCC3(C2)CN(c2nncs2)CCO3)cc1 (stereo unspecified),87.98
26,CCOCC1CC2(CCN(C(=O)c3ccc4ccccc4n3)CC2)CO1.O=C(O)C(F)(F)F (stereo unspecified),2.806

row,Structure (SMILES),Percent Effect [%]
1,COCCOc1ccccc1CNCC1COC2(CCCC2)O1 (stereo unspecified),73.59
2,Cl.Clc1cccnc1OC1CCNCC1,7.245
3,CN1C(Cn2cccn2)C[C@@H]2CN(Cc3nccs3)CC[C@@H]21 (stereo partly specified),-108.4
4,Cc1n[nH]c(C)c1-c1cc(-c2cccc(O)c2)nc(N)c1C#N,-75.89
5,Cc1nc(-n2cnnc2)ccc1-c1cccc2c1CCNC2,68.26
6,Clc1cccc(CNC2CCN(CCc3ccncc3)CC2)c1,91.89
7,Cc1nn2cccnc2c1C(=O)N1CCCC(n2cccn2)C1 (stereo unspecified),-26.13
8,CC(C)Oc1ccc(C(=O)N2CCCC2c2cnn(C)c2)cn1 (stereo unspecified),-40.89
9,CCN1CCn2c(C)cnc2C12CCN(C(=O)Cc1ccccc1)CC2.O=C(O)C(F)(F)F.O=C(O)C(F)(F)F,-58.2
10,CC[C@H]1CN2CC[C@H]1C[C@@H]2CNC(=O)NC1CCCCC1,-27.77
11,O=c1[nH]c2cc3c(cc2cc1CN1CCCC1c1ccccn1)CCC3 (stereo unspecified),-51.8
12,CNC(=O)CN1CCC(CN(C)Cc2ccccc2N(C)C)CC1,-85.31
13,CC(C)N1CCC2(CC1)CC(NCc1ccccn1)c1ccccc1O2.O=C(O)C(F)(F)F.O=C(O)C(F)(F)F.O=C(O)C(F)(F)F (stereo unspecified),70.65
14,CO[C@H]1CCN(c2ncccn2)[C@H]1Cc1ccccc1,-101.2
15,CN1CCCN(C[C@@H]2CN(C(=O)N3CCOCC3)C[C@@H]2CO)CC1,-70.22
16,NCCn1cc(C(=O)N2CCCCCC2c2cccc(F)c2)nn1 (stereo unspecified),-109.1
17,Cn1nc(CN2CCCC2)c2c1CN(CC1CC1)CC2.O=C(O)C(F)(F)F.O=C(O)C(F)(F)F,-21.27
18,CCOc1cc(C(=O)N2CCCC(c3noc(C(C)C)n3)C2)ccn1 (stereo unspecified),-128.3
19,Cc1nc(N(C)C)nc2c1COCC21CCN(C(=O)C2CC2)C1 (stereo unspecified),-124.4
20,O=C(C1CCCO1)N1CCCC2(CCN(c3cccnc3)CC2)C1.O=C(O)C(F)(F)F (stereo unspecified),-72.8
21,CCCc1cncnc1N1CCC(NCc2ccncc2)CC1,65.25
22,Cc1ncc(CN(C)CCO)c2cc(C(=O)c3ccc(Br)cc3)oc12.Cl,47.82
23,Cn1ccnc1CN1CCC(F)(F)C2(CCN(c3cccnc3)C2)C1.O=C(O)C(F)(F)F.O=C(O)C(F)(F)F (stereo unspecified),58.45
